# Screening results: PubChem, National Center for Advancing Translational Sciences (NCATS)
# KB-V1 MDR tox – KB-V1 MDR subline cytotoxicity; hit rate 3.4% among 400,000; KB-V1 MDR cells viability, CellTiter-Glo, 72 h; Potency, µM (titrated, usually from 46.1 µM), actives largely listed as cytotoxic; AID 1347076; also: % is scaled to controls: 0 for no effect and ±100 for the full control effect; nearly all actives have a fitted effect of over 60% in size
#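 KB-V1 cells (P-gp-expressing MDR subline of KB-3-1) in phenol-red-free DMEM with 10% FBS were exposed to library compounds over a concentration series for 72 h at 37 degrees C. Viability read by CellTiter-Glo luminescence; concentration-effect curves fitted after normalization.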
# KB-3-1 cytotox – kills parental KB-3-1 adenocarcinoma cells | Potency, µM (doses to about 46.1 µM), usual class: cytotoxic | KB-3-1 viability, CellTiter-Glo ATP luminescence, 72 h | AID 1347075 | hit rate 1.4% among 400,000; also: % is scaled to controls: 0 for no effect and ±100 for the full control effect; nearly all actives have a fitted effect of over 60% in size
#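 Parental KB-3-1 viability, qHTS format: 72 h compound exposure, 37 °C; CellTiter-Glo; media-only wells and DMSO plates as controls; concentration-effect fits on corrected data.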
# SW480 rerep – induces DNA re-replication in SW480 colon adenocarcinoma cells; SW480 DNA re-replication, Hoechst DNA content imaging, 48 h; hit rate 1.8% among 340,000; AID 624297; Potency, µM (series often up to 46.1 µM), inactives show at the top dose re-replication activation, most hits filed as activators; also: % of control where 0% means no effect; nearly all actives have a fitted effect of over 55% in size
#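 Hoechst fluorescence of nuclei (405 nm excitation, 500-530 nm emission) measured by plate-scanning imager after 48 hr compound exposure at 37 C; re-replication scored as increased number of nuclei with elevated intensity.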
# PINK1 expr mod – modulators of PINK1 expression; hit rate 0.2% among 410,000; PINK1 immunofluorescence, high-content cytometry, 24 h; Potency, µM (doses to about 76.6 µM), inactives show top-dose activation (PINK1 increase), most hits filed as activators; active = well fitted activation curve with a large enough effect; inconclusive = small, poorly fitted or top-dose-only effect; cell line not stated here; also: % of control where 0% means no effect; nearly all actives have a fitted effect of over 65% in size
#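 Compound titrations (5 concentrations, 24 h) on a stable cell line; DMSO and CCCP controls. Endpoint: fixed-cell PINK1 immunofluorescence with mitochondrial, cell and nuclear markers, scanned by microplate cytometer.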
# MCF10A rerep – DNA re-replication induction in MCF 10a cells | MCF 10A DNA re-replication, Hoechst nuclear intensity, 48 h | Potency, µM (series often up to 46.1 µM), for inactives: at the highest dose activity, positive = re-replication, actives largely listed as activators | hit rate 2.9% among 350,000 | AID 624296; also: % of control where 0% means no effect; nearly all actives have a fitted effect of over 50% in size
# Numbers without * were called inactive; i = inactive; u = inconclusive; x = no result given; [ ] = another dose, or the depositor's remark. Shown are actives, neighbours in structure and some others; about 6.7% of the full set was active somewhere. Unless noted, calls follow the shape of the dose curve; as a rule, active = well fitted curve in the direction sought with a large enough effect; inconclusive = small, poorly fitted or top-dose-only effect, or another doubt; inactive = no such curve, though single readings can be large; an effect the other way counts as inactive or inconclusive. Potency is read from the fitted curve at half-maximal effect.
SMILES,KB-V1 MDR tox,KB-3-1 cytotox,SW480 rerep,PINK1 expr mod,MCF10A rerep
COc1ccc(NS(=O)(=O)c2cc([N+](=O)[O-])ccc2N/N=C\c2c(C)[nH]c3ccccc23)cc1,u,u,4%,3%,9.2µM*
COc1ccc(OC(C)c2nc3ccccc3[nH]2)cc1 (stereo not drawn),x,x,x,2%,x
c1ccc2c(c1)OCCOCCOCCOCCOCCOc1ccccc1OCCOCCOCCO2,5.2µM*,5.2µM*,u,u,u
CN(C)CCOC1(Cc2ccc(F)cc2)CCC(C(C)(C)C)CC1 (stereo not drawn),16µM*,i,12%,-7%,11%
COc1ccccc1Nc1ccc([N+](=O)[O-])cc1N,i,u,-8%,2%,u
O=C(O)c1ccc(N2N=C(c3ccccc3)CC2c2ccccc2)cc1 (stereo not drawn),i,i,u,-2%,2.3µM*
Cc1ccccc1NC(=O)c1sc2nc(N3CCOCC3)c3c(c2c1N)CCCC3,i,i,-7%,-1%,u
O=C(Nc1ccccc1)c1ccc(Cn2cc(C(F)(F)F)ccc2=O)cc1,15µM*,i,1%,-4%[38.3 µM],13%
O=C(CN1CCN(c2ncc(C(F)(F)F)cc2Cl)CC1)NCCNc1ncc(C(F)(F)F)cc1Cl,u,i,u,1%,18µM*
CCOC(=O)c1c(C(=O)OCC)c(C)n(CCc2ccc(OC)c(OC)c2)c1C,i,i,9.2µM*,0%,4%
COc1ccccc1-c1nc(Nc2ccncc2)c2ccccc2n1,x,x,x,0%,x
CCCCNC(=O)C[C@@H]1C[C@@]2(C(=O)OC)CC(C)(C)CC=C2N(CCc2ccc(OC)c(OC)c2)C1=O,u,i,x,x,x
O=C(Nc1ccc(S(=O)(=O)NC2=NCCCCC2)cc1)c1ccc2ccccc2n1,23µM*,i,-7%,5%,15%
O=C(/C=C/c1cccc(F)c1)N1CCN(c2ccccn2)CC1,i,i,12%,1%,-12%
Cc1ccccc1N(C)C1=N[S+](=O)([O-])c2ccccc21,i,i,x,x,x
COc1ccc(S(=O)(=O)N2CCOCC2)cc1NC(=O)COc1cccnc1[N+](=O)[O-],i,i,-9%,-1%,0.58µM*
Oc1[nH]c2ccccc2c1N=Nc1ccccc1Cl,i,i,-1%,32µM*,-1%
Cc1cc(C)c2oc(C(=O)Nc3nc4ccc(Cl)cc4s3)cc(=O)c2c1,u,i,x,4%,x
CCCN(CC(=O)Nc1ccccc1Br)CC(=O)Nc1ccc(F)c(F)c1F,i,i,1%,9%,-2%
CCOC(=O)C(=CNc1cc(C)ccc1C)C(=O)OCC,13µM*,i,-3%,7%,9%
Cc1ccc(NC(=O)c2cc3ccccc3oc2=N)cc1,i,i,u,-1%,-1%
CCOC(=O)Cc1csc(NC(=O)CN2CCOCC2)n1,i,i,4%,-1%,0%
CC(C)COC(=O)N(C)C[C@@H]1OCc2cnnn2CCCC(=O)N([C@H](C)CO)C[C@@H]1C,i,i,x,-1%,x
Brc1cccc[n+]1CCC[n+]1ccccc1Br,i,u,x,-1%,x
CC1=C(SCc2ccccc2)C(=O)c2ccccc2C1=O,u,u,3.7µM*,-1%,3.7µM*
SMILES,KB-V1 MDR tox,KB-3-1 cytotox,SW480 rerep,PINK1 expr mod,MCF10A rerep
COc1ccc(OC)c(NC(=S)NCCSc2ccc(C)cc2)c1,23µM*,i,0%,2%,0%
O=C(CN1CCN(S(=O)(=O)c2ccccc2)CC1)Nc1ccccc1Cl,x,x,1%,1%,u
CCN(CC)CCNC(=O)/C(=C/c1cn(C)c2ccccc12)NC(=O)c1ccc(OC)c(OC)c1,i,i,-7%,-1%,-1%
Cc1cccc(Nc2c3c(nc4ccccc24)CCC3)c1,u,u,-53%,u,-9%
CCn1c(O)c(N=NC(=O)CNC(=O)c2ccco2)c2ccccc21,i,u,-7%,8%,2%
Cc1cc(C)c2c(c1)cc(C)c1nnc(SCC(=O)N3CCCc4ccccc43)n12,u,i,2%,2%,13%
CNc1nc(N2CCc3ccccc32)ncc1F,1.6µM*,u,-1%,x,-2%
c1cncc(-c2nc(NCCN3CCOCC3)c3ccccc3n2)c1,x,x,x,0%,x
CN(C(=O)COc1ccccc1C(=O)Nc1ccccc1)c1ccccc1,i,i,x,0%,x
COC(=O)[C@]12CCCCC=C1N(Cc1cccc3ccccc13)C(=O)[C@H](CC(=O)NCc1cccs1)C2,16µM*,u,x,-1%,x
CC(C=NNC(=O)C(=O)NN=CC(C)=Cc1ccccc1)=Cc1ccccc1,i,i,u,9%,19%
Oc1ccc(Br)cc1-c1cc(-c2ccccc2F)[nH]n1,u,u,13%,3%,15%
O=c1cc(NCc2ccccc2)[nH]c(=O)[nH]1,i,i,-3%,0%,-1%
O=C(Nc1ccc(F)c(Cl)c1)C1CCCN1S(=O)(=O)c1ccc(F)cc1 (stereo not drawn),i,i,x,-1%,x
Cc1ccc(-c2nn3c(C)nnc3s2)cc1NC(=O)c1ccc(-c2ccc(Cl)cc2Cl)o1,u,21µM*,18%,u,7.3µM*
O=S(=O)(Nc1cccc(-c2ccc3nncn3n2)c1)c1cccc(F)c1,i,i,-2%,0%,9%
CC(=O)Nc1c2c(nn1-c1ccc(C)cc1C)CSC2,i,i,-4%,x,-8%
COCCn1c(SCc2ccc(F)cc2)nc2c1c(=O)[nH]c(=O)n2C,i,i,8%,1%,0.46µM*
COc1cccc(/C=C/C(=O)c2ccc(NC3=NCCCS3)cc2)c1,u,u,u,-1%,u
COc1ccc(CCNC(=O)C2CC(=O)N(c3ccc(C(C)(C)C)cc3)C2)cc1OC (stereo not drawn),i,i,-2%,0%,0.58µM*
CCOCCCNC(=O)/C(C#N)=C/c1ccc(C(=O)OC)cc1,i,i,22%,3%,3%
COc1cccc(NC(=O)N2CCC(C(=O)Nc3ccc(C)cc3C)CC2)c1,15µM*,i,-5%,-12%[38.3 µM],1%
CCN(CC)c1nc(SCCOC(=O)Nc2ccccc2)nc(N(CC)CC)n1,21µM*,i,3%,5%[38.3 µM],9.2µM*
COc1ccc(NC(=O)/C(Cl)=C(/Cl)S(=O)(=O)Cc2ccccc2)cn1,u,u,u,-4%,u
OC(CCCN1CCCCC1)(c1ccccc1)c1ccc(C(F)(F)F)cc1 (stereo not drawn),i,i,u,5%,21µM*
Cc1ccc(S(=O)(=O)N(C)CC(=O)Nc2cccnc2)cc1,i,i,-5%,0%,11%
